Results on 40 molecules are retold here after PubChem BioAssay (EPA / NIEHS).

Each structure is given as a SMILES string. Active and inactive are the calls of the source. How the source made its calls: active means hit-call score of the fitted dose curve at least 0.9, where 1 is the maximum; inactive means score below 0.9.

A short description of the assay: ATG_PXRE_CIS: Attagene CIS-FACTORIAL HepG2 Assay for human Pregnane X Receptor Element (PXRE) (AID 2282957). The settings on record: HepG2 Attagene CIS-FACTORIAL PXRE reporter, mRNA; actives raise or lower the signal. The method, then: ATG_CIS is a cell-based, multiplexed-readout assay that uses HepG2, a human liver cell line, with measurements taken at 24 hours after chemical dosing in a 24-well plate.ATG_PXRE_CIS is one of 52 assay component(s) measured or calculated from the ATG_CIS assay. It is designed to make measurements of mRNA induction, a form of inducible reporter, as detected with fluorescence intensity signals by Reverse transcription polymerase chain reaction (RT-PCR) and Capillary electrophoresis technology.Data from the assay component ATG_PXRE_CIS was analyzed into 1 assay endpoint. This assay endpoint, ATG_PXRE_CIS, was analyzed with bidirectional fitting relative to DMSO as the negative control and baseline of activity. Using a type of inducible reporter, measures of mRNA for gain or loss-of-signal activity can be used to understand the reporter gene at the transcription factor-level as they relate to the gene NR1I2. Furthermore, this assay endpoint can be referred to as a primary readout, because this assay has produced multiple assay endpoints where this one serves a reporter gene function. To generalize the intended target to other relatable targets, this assay endpoint is annotated to the nuclear receptor intended target family, where the subfamily is non-steroidal.
Human liver HepG2 cells are transiently transfected with multiple reporter transcription units (MRTUs) in 6-well plates using FuGene 6 reagent (Roche; 3 ml FuGene/1 mg DNA). The MRTU constructs are regulated by a cis-regulating element (promoter). […] A major difference between the CIS and TRANS system is that in CIS activities of endogenous TFs are measured, whereas the TRANS assay evaluates changes in activities of exogenous, chimeric NR-Gal4 proteins. […] At the end of 24 hour incubation, total RNA was isolated using TriZol reagent (Invitrogen). The isolated RNA is then reverse-transcribed using oligo(dT) primer and Mo-MLV reverse transcriptase (Invitrogen) with DNAse I (Ambion) treatment for 30 min. The one-tenth of the produced cDNA was amplified by PCR using Taq DNA polymerase (Invitrogen) and two reporter sequence-specific primers. The PCR products were fluorescently labeled by primer extension with 6-arboxyfluorescein (6-FAM) 5'-labeled reporter sequence-specific primer (2 min at 95 C, 20 s at 68 C and 10 min at 72 C) and these products were digested with 5U of HpaI (New England Biolabs) for 2h at 37 C. The fragments were purified using Qiaquick PCR columns (Qiagen), analyzed on an ABI 3130xL genetic analyzer (Applied Biosystems) with peak positions identified by using a set of X-rhodamine (ROX)-labeled MapMarker1000 molecular weight standards (BioVentures). The raw capillary electrophoresis data was processed using Attagraph software (Attagene).
On to `Cc1cc(C)c(C=O)c(C)c1`, for which the AC50 is 1.61 µM (active).
The same measure, in the same setting: under `CC(=O)OCC=C(C)C` stands 52.1 µM (active); under `CCCC=C(C=O)CC`, 7.92 µM (active).
Turning to `CC(C)(O)Cc1ccccc1`, the outcome was inactive.
On to `CCOC(=O)c1ccc(C)cc1`, for which the AC50 is 56.8 µM (active).
On to `Cc1ccc(S(=O)(=O)N=C=O)cc1`, for which the outcome was inactive.
Same read-out and setting: under `Cn1ccnc1` stands “inactive”; under `[Cl][Eu]([Cl])[Cl]`, “inactive”; under `CCCCCCCC(=O)OCC`, “inactive”.
`O=C(OCc1ccccc1)c1ccc(O)cc1`: the AC50 was 26.8 µM (active).
Turning to `CC1=NN(c2ccc(S(=O)(=O)O)cc2)C(=O)C1N=Nc1ccccc1` (stereo not given), the AC50 is 100 µM (active).
As for `O=C1c2ccccc2C(=O)c2cc(S(=O)(=O)O)ccc21`, the call was inactive.
Take `CCCCCC1=CCCC1=O`: the half-maximal activity concentration (AC50) is 27.4 µM (active).
As to `CCOC(=O)OC(=O)OCC`, the outcome was inactive.
With `CC(C)=CCl`, the call was inactive.
The same measure, in the same setting: under `CC1(C)[C@@H]2CC[C@@]1(C)C(=O)C2` stands “inactive”.
`CCCCCCCCCCCC(C)=O`: the AC50 is 25.6 µM (active).
Same read-out and setting: under `CC(C)C(=O)OCCOc1ccccc1` stands 4.56 µM (active).
As for `Fc1ccc(Br)cc1`, the molecule was classed as inactive.
Same read-out and setting: under `CCCCCCO` stands “inactive”; under `CC(=O)OC/C=C(/C)CCC=C(C)C`, “inactive”; under `Nc1ccnc(=O)[nH]1`, “inactive”.
Still for that read-out and setting: under `CCOc1ccc(NC(N)=O)cc1` stands “inactive”.
Consider `CO[Si](C)(C)OC`, for which the AC50 is 184 µM (active).
Same read-out and setting: under `Clc1cccnc1` stands 27 µM (active); under `O=C1CCCN1C1CCCCC1`, 57.1 µM (active).
Consider `COC(=O)C=Cc1ccccc1`, for which the molecule was classed as inactive.
Consider `CC1(C)CCC[C@]2(C)[C@H]3CC(=O)O[C@]3(C)CC[C@@H]12`, for which the AC50 was 3.61 µM (active).
Turning to `COc1cc(O)c(C(=O)c2ccccc2)cc1S(=O)(=O)O`, the molecule was classed as inactive.
On to `CC=C(C)C=CC=C(C)C`, for which the concentration at half-maximal activity (AC50) is 6.96 µM (active).
With `CC(C)CCOCc1ccccc1`, the result was inactive.
Take `C=CCCCCCCCCO`: the AC50 is 51.6 µM (active).
As to `CCC[Si](OC)(OC)OC`, the AC50 was 129 µM (active).
On the same count and under the same terms, under `CCCCNS(=O)(=O)c1ccc(C)cc1` stands 27.5 µM (active).
`Nc1nc(N)nc(-c2ccccc2)n1`: the result was inactive.
In the case of `CCCCCCCCCCCC(=O)N(C)CC(=O)O`, the result was inactive.
As to `CCc1occc(=O)c1O`, the half-maximal activity concentration (AC50) is 28.4 µM (active).
On to `CC(C)[N+](C)(CCOC(=O)C1c2ccccc2Oc2ccccc21)C(C)C`, for which the molecule was called inactive.
Still for that read-out and setting: under `CCOC(=O)c1ccccc1C` stands “inactive”.
On to `C=CC(=O)OCCCCCCCCCC`, for which the concentration at half-maximal activity (AC50) is 26.4 µM (active).
